Laboratory results reported in PubChem BioAssay (NCATS).
Results filed as inconclusive are left out. The source made the active and inactive calls. Calls come from the whole dose curve; as a rule, active = well fitted curve in the direction sought with a large enough effect; inconclusive = small, poorly fitted or top-dose-only effect, or another doubt; inactive = no such curve, though single readings can be large; an effect the other way counts as inactive or inconclusive.

Key:
MCC-13 = experiment: qHTS assay to identify novel small-molecules to repurpose for Merkel cell carcinoma treatment (AID 1296009); settings: MCC and control cell lines, CellTiter-Glo viability, 72 h; series mostly up to 46 µM; note: nearly all actives have a fitted effect of over 60% in size
How it was run: (§1)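 After compound transfer in DMSO, plates were kept 72 hr at 37 degree celsius. Luminescent ATP signal from CellTiter-Glo served as viability measure, normalized against DMSO and no-cell controls.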

MCC-26 = experiment: as above; settings: MCC and control cell lines, CellTiter-Glo viability, 72 h; series mostly up to 46 µM
How it was run: as §1

MKL-1 = experiment: as above; settings: MCC and control cell lines, CellTiter-Glo viability, 72 h; series mostly up to 46 µM
How it was run: as §1

MKL-2 = experiment: as above; settings: MCC and control cell lines, CellTiter-Glo viability, 72 h; series mostly up to 46 µM
How it was run: as §1

UISO = experiment: as above; settings: MCC and control cell lines, CellTiter-Glo viability, 72 h; series mostly up to 46 µM
How it was run: as §1

WaGa = experiment: as above; settings: MCC and control cell lines, CellTiter-Glo viability, 72 h; series mostly up to 46 µM
How it was run: as §1

C33A = experiment: Primary qHTS to identify gynecologic anti-cancer compounds using libraries of approved drugs and bioactive compounds (AID 1345084); settings: Gynecologic cancer cell panel viability, ATPlite luminescence, 48 h; series mostly up to 57.5 µM; note: nearly all actives have a fitted effect of over 55% in size
How it was run: (§2)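 ATP-based viability (ATPlite), 1,000 cells/well, 16 h pre-incubation, 48 h compound at 37 C, 5% CO2, 15 min RT before read.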

CAOV3 = experiment: as above; settings: Gynecologic cancer cell panel viability, ATPlite luminescence, 48 h; series mostly up to 57.5 µM
How it was run: as §2

CASKI = experiment: as above; settings: Gynecologic cancer cell panel viability, ATPlite luminescence, 48 h; series mostly up to 57.5 µM
How it was run: as §2

Es-2 = experiment: as above; settings: Gynecologic cancer cell panel viability, ATPlite luminescence, 48 h; series mostly up to 57.5 µM
How it was run: as §2

HeLa = experiment: as above; settings: Gynecologic cancer cell panel viability, ATPlite luminescence, 48 h; series mostly up to 57.5 µM
How it was run: as §2

Hek293T = experiment: as above; settings: Gynecologic cancer cell panel viability, ATPlite luminescence, 48 h, control line for the selectivity index; series mostly up to 57.5 µM
How it was run: as §2

JEG-3 = experiment: as above; settings: Gynecologic cancer cell panel viability, ATPlite luminescence, 48 h; series mostly up to 57.5 µM
How it was run: as §2

OV90 = experiment: as above; settings: Gynecologic cancer cell panel viability, ATPlite luminescence, 48 h; series mostly up to 57.5 µM
How it was run: as §2

PA-1 = experiment: as above; settings: Gynecologic cancer cell panel viability, ATPlite luminescence, 48 h; series mostly up to 57.5 µM
How it was run: as §2

SKOV3 = experiment: as above; settings: Gynecologic cancer cell panel viability, ATPlite luminescence, 48 h; series mostly up to 57.5 µM
How it was run: as §2

Tov-21-G = experiment: as above; settings: Gynecologic cancer cell panel viability, ATPlite luminescence, 48 h; series mostly up to 57.5 µM
How it was run: as §2

Tov112D = experiment: as above; settings: Gynecologic cancer cell panel viability, ATPlite luminescence, 48 h; series mostly up to 57.5 µM
How it was run: as §2

Measured: Potency

CC(=O)c1cc2ccccc2s1
inactive: MCC-13 | MCC-26 | MKL-1 | MKL-2 | UISO | WaGa | C33A | CAOV3 | CASKI | Es-2 | HeLa | Hek293T | JEG-3 | OV90 | PA-1 | SKOV3 | Tov-21-G | Tov112D

O=C(CCCl)NCCc1ccccc1
inactive: MCC-13 | MCC-26 | MKL-1 | MKL-2 | UISO | WaGa | C33A | CAOV3 | CASKI | Es-2 | HeLa | Hek293T | JEG-3 | OV90 | PA-1 | Tov-21-G | Tov112D

CN1Cc2cc(C(=O)N3CCC(C4CCNCC4)CC3)ccc2NC(CC(=O)O)C1=O (configuration not stated)
inactive: MCC-13 | MCC-26 | MKL-1 | MKL-2 | UISO | WaGa | C33A | CAOV3 | CASKI | Es-2 | HeLa | Hek293T | JEG-3 | OV90 | PA-1 | Tov-21-G | Tov112D
